Some test systems named below: HCT-15 colon; SNB-75 CNS; SNB-19 CNS; U251 CNS; PC-3 prostate; SK-MEL-5 melanoma; UACC-62 melanoma; LOX IMVI melanoma; SK-MEL-28 melanoma; SK-MEL-2 melanoma; EKVX NSCLC; SN12C renal; UO-31 renal; TK-10 renal; ACHN renal; CAKI-1 renal; A498 renal; CCRF-CEM leukemia; MOLT-4 leukemia; HT29 colon.
Common to all, as to experiment: NCI-60 one-dose screen, 48 h (100 = growth as untreated, 0 = no growth, -100 = all killed)
Settings in all cases: 10 µM unless noted

Structures are written as SMILES. “And” between values parts separate entries of the source, which are not always exact repeats. Identical values can stand only once. The panel holds about 83,000 compounds, 20% with a hit somewhere; the sample as a whole holds those more often.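 Single-dose data. Exposure time 48 hours. Values below 10 considered active.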 A number with no mark means an inactive call. The source made the active and inactive calls.

Take `C=CCNC(=O)Cc1c(-c2ccc(OC)cc2)oc2c(OC)c3c(c(OC)c12)OCO3`: the growth in the assay on HCT-15 colon is 86.7%; in the assay with SNB-75 CNS, 96.4%; in the assay with SNB-19 CNS, 95.3%; in the assay with U251 CNS it was 105%; in the assay on PC-3 prostate, 95.2%; in the assay on SK-MEL-5 melanoma, 96.3%. Moreover, the growth is 89% in the assay with UACC-62 melanoma; 93% in the assay with LOX IMVI melanoma; 109% in the assay on SK-MEL-28 melanoma; 108% in the assay on SK-MEL-2 melanoma; 107% with EKVX NSCLC; 94.6% with SN12C renal. In addition, the growth was 80.8% in the assay on UO-31 renal; 110% in the assay with TK-10 renal; 104% with ACHN renal; 87.8% with CAKI-1 renal; 55% in the assay on A498 renal; 94.1% in the assay with CCRF-CEM leukemia. Further, the growth in the assay on MOLT-4 leukemia was 99.7%.

`CCCCC1=C(Br)C(=O)c2nc(C)ccc2C1=O`: the growth is 95.5% in the assay with HCT-15 colon; 84.4% with SNB-75 CNS; 92.5% in the assay with SNB-19 CNS; 89.6% in the assay on U251 CNS; 80.3% in the assay with PC-3 prostate; 92.6% in the assay on SK-MEL-5 melanoma. The growth with UACC-62 melanoma was 84.9%; in the assay with LOX IMVI melanoma, 89.1%; with SK-MEL-28 melanoma it was 105%; with SK-MEL-2 melanoma, 109%; in the assay with EKVX NSCLC it was 92.7%; with SN12C renal, 91.6%. The growth in the assay on TK-10 renal was 115%; with ACHN renal it was 57.1%; in the assay with CAKI-1 renal, 85.9%; with A498 renal it was 93.8%; in the assay with CCRF-CEM leukemia it was 30.9%; in the assay on MOLT-4 leukemia, 21.3%.

Turning to `N#C/C(=C\c1ccc(Br)cc1)n1nnc2c(F)cccc21`, the growth was 1.57% (active) with HCT-15 colon; 18.8% with SNB-75 CNS; 15% in the assay with SNB-19 CNS; -19.5% (active) in the assay on U251 CNS; 4.26% (active) in the assay on PC-3 prostate; -12.1% (active) in the assay on SK-MEL-5 melanoma. Moreover, the growth in the assay on UACC-62 melanoma was -37.5% (active); with LOX IMVI melanoma, -69.1% (active); in the assay with SK-MEL-28 melanoma, -3.74% (active); in the assay on SK-MEL-2 melanoma, 28.4%; in the assay with EKVX NSCLC it was 30.6%; with SN12C renal, -1.81% (active). Also, the growth was -65.9% (active) in the assay with UO-31 renal; 2.41% (active) in the assay with TK-10 renal; -50.8% (active) in the assay on ACHN renal; -4.93% (active) in the assay on CAKI-1 renal; -21.9% (active) with A498 renal; 2.97% (active) in the assay on CCRF-CEM leukemia. Besides, the growth with MOLT-4 leukemia was 9.87% (active).

`N#CC1C(=O)c2ccccc2C1c1ccccc1` (configuration not stated): the growth was 101% and 95.5% with HCT-15 colon; 114% and 110% in the assay with HT29 colon; 89.5% and 93.2% with SNB-75 CNS; 98.6% and 99.8% in the assay on U251 CNS; 111% and 116% in the assay on PC-3 prostate; 96.8% and 103% with SK-MEL-5 melanoma. Moreover, the growth in the assay on LOX IMVI melanoma was 91.5% and 98.1%; in the assay with SK-MEL-2 melanoma, 103%; in the assay on EKVX NSCLC, 103%; with SN12C renal, 101% and 98.5%; with UO-31 renal, 74% and 84.6%; in the assay with TK-10 renal, 109% and 106%. The growth in the assay on ACHN renal was 108% and 103%; in the assay with CAKI-1 renal, 92.2% and 93.6%; with A498 renal it was 128% and 99.1%; with CCRF-CEM leukemia, 98.2% and 94.2%; in the assay with MOLT-4 leukemia, 80.4% and 83.3%.

For the compound `Cc1ccc(S(=O)(=O)OC[C@@]2(C)CC[C@]3(C)CC[C@]4(C)C(=CC[C@@H]5[C@@]6(C)CCCNC(C)(C)[C@@H]6CC[C@]54C)[C@@H]3C2)cc1`, the growth in the assay on HCT-15 colon is -89.7% (active); in the assay with SNB-75 CNS it was -57.1% (active); in the assay with SNB-19 CNS, -16.7% (active); in the assay on U251 CNS it was -89.6% (active); in the assay on PC-3 prostate, -10.3% (active); with SK-MEL-5 melanoma it was 40.1%. Further, the growth is -69.2% (active) in the assay on UACC-62 melanoma; -99.5% (active) in the assay with LOX IMVI melanoma; 55.6% in the assay on SK-MEL-28 melanoma; -59% (active) in the assay on SK-MEL-2 melanoma; 9.58% (active) in the assay with EKVX NSCLC; -88.3% (active) in the assay on SN12C renal. For the same compound, the growth is -2.29% (active) with UO-31 renal; -61.1% (active) with TK-10 renal; -100% (active) with ACHN renal; -92.4% (active) in the assay with CAKI-1 renal; 86.8% with A498 renal; -28.6% (active) in the assay with CCRF-CEM leukemia. The growth in the assay on MOLT-4 leukemia is -42.1% (active).

On to `Nc1nc(CSc2n[nH]c(N)n2)nc(Nc2ccccc2)n1`, for which the growth was 94.2% with HCT-15 colon; 82.2% in the assay on SNB-75 CNS; 101% in the assay on SNB-19 CNS; 99.9% with U251 CNS; 101% in the assay on PC-3 prostate; 101% in the assay on SK-MEL-5 melanoma. For the same compound, the growth in the assay with UACC-62 melanoma was 91.9%; in the assay on SK-MEL-2 melanoma, 106%; in the assay with EKVX NSCLC it was 96.1%; in the assay with SN12C renal, 101%; in the assay with UO-31 renal it was 87.2%; with TK-10 renal it was 99.1%. Besides, the growth was 98.6% in the assay on ACHN renal; 87.6% with CAKI-1 renal; 89.3% in the assay with A498 renal; 45.9% in the assay on CCRF-CEM leukemia; 107% with MOLT-4 leukemia.

Regarding `CC1=C2[C@@H](CC1)[C@]1(C)O[C@@](C(C)C)(C[C@H]1OC(=O)CO)[C@H]2OC(=O)C1CC1c1ccccc1` (some centres not stated), the growth in the assay with HCT-15 colon is 96.8%; in the assay on SNB-75 CNS, 102%; in the assay with SNB-19 CNS, 88.5%; in the assay on U251 CNS, 79.6%; in the assay with PC-3 prostate, 62.6%; in the assay on SK-MEL-5 melanoma, 95%. Further, the growth with UACC-62 melanoma is 53.3%; in the assay with LOX IMVI melanoma, 77%; in the assay with SK-MEL-28 melanoma, 114%; in the assay with SK-MEL-2 melanoma it was 75.8%; with EKVX NSCLC, 93.8%; in the assay on SN12C renal, 61.5%. The growth in the assay with UO-31 renal is 54.2%; with TK-10 renal it was 88%; with A498 renal, -20% (active).

On to `O=C(NNC(=S)Nc1ccccc1)c1ccncc1`, for which the growth in the assay with HCT-15 colon was 101%; with SNB-75 CNS it was 102%; in the assay with SNB-19 CNS it was 110%; with U251 CNS, 105%; with PC-3 prostate, 90.1%; in the assay with SK-MEL-5 melanoma it was 109%. The growth in the assay on UACC-62 melanoma is 109%; in the assay on SK-MEL-28 melanoma it was 115%; in the assay on SK-MEL-2 melanoma, 94.3%; in the assay on EKVX NSCLC, 117%; in the assay on SN12C renal it was 109%; with UO-31 renal it was 84%. The growth in the assay on TK-10 renal was 102%; in the assay with ACHN renal, 103%; in the assay on CAKI-1 renal, 133%; in the assay with A498 renal it was 124%; in the assay with CCRF-CEM leukemia, 93.7%; in the assay on MOLT-4 leukemia, 104%.

The values above are taken from PubChem BioAssay (NCI).
